The values below come from ChEMBL document CHEMBL5308504, “Tm Shift (DSF) assay results for EUbOPEN Chemogenomics Library” (2023).

In assay [1] the target is Bromodomain-containing protein 4 (Homo sapiens) (UniProt O60885). The conditions noted are these: Compound concentration 20.0 uM, Protein concentration 2.0 uM, Result type QC Liability.
Assay [2] concerns the target T1, Transcription intermediary factor 1-alpha (Homo sapiens) (UniProt O15164).
T1 sequence (whole entry): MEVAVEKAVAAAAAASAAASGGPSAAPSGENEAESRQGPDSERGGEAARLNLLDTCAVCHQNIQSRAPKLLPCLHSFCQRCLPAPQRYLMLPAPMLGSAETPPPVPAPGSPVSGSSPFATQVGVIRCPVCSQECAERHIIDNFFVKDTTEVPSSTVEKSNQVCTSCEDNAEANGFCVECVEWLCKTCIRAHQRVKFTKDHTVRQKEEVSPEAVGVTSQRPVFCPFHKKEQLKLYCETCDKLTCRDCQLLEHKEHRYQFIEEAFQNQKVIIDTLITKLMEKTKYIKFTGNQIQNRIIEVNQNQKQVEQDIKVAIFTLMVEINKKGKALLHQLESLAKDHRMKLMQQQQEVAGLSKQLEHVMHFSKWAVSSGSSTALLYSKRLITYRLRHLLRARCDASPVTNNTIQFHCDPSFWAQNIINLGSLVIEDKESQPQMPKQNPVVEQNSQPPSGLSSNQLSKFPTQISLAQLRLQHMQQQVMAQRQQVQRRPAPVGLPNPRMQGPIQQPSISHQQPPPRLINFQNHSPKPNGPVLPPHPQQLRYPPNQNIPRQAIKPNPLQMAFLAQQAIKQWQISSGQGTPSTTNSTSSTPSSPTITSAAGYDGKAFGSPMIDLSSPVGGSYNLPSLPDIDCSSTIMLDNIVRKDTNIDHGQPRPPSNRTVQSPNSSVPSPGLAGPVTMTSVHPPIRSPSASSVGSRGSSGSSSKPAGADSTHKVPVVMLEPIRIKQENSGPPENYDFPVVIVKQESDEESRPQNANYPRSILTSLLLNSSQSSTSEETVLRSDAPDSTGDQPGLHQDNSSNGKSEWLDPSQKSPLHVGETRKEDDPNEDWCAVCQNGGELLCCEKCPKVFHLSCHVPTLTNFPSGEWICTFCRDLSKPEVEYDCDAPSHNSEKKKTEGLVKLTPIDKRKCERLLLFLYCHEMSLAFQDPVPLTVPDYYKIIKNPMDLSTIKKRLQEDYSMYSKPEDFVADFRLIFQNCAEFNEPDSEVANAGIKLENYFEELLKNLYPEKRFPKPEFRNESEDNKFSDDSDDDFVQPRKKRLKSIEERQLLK
The conditions noted are these: Compound concentration 20.0 uM, Protein concentration 2.0 uM, Result type QC Liability.

As to `CCn1c(=O)c2c(C)c(C(=O)N3CCC(O)CC3)sc2n(CCC(F)(F)F)c1=O`, the ΔTm in assay [1] was -12.7 °C; in assay [2], 0.23 °C.
For `CCCCNc1ncc2c(-c3ccc(CN4CCN(C)CC4)cc3)cn([C@H]3CC[C@H](O)CC3)c2n1`, in that order: -3.24 °C and -0.35 °C.
Turning to `O=C1Nc2ccc(C(=O)c3ccco3)cc2C1=Cc1cc(Cl)c(O)c(Cl)c1`, the ΔTm in assay [1] is 0.79 °C; in assay [2], -3.45 °C.
For `COc1cc(C(=O)NCCOCCOCCOCC(=O)N[C@H](C(=O)N2C[C@@H](O)C[C@H]2C(=O)NCc2ccc(-c3scnc3C)cc2)C(C)(C)C)ccc1Nc1ncc(C(F)(F)F)c(Oc2cccc3c2C(=O)CC3)n1`, in that order: 0.11 °C and 2.2 °C.
For `Cc1cc2ncnn2cc1Nc1ncc2c(n1)n(C1CCOCC1)c(=O)n2C`, in that order: -1.59 °C and -4.66 °C.
Turning to `CC(=O)c1c(C)c2cnc(Nc3ccc(N4CCN(CCCCNC(=O)COc5cccc6c5C(=O)N(C5CCC(=O)NC5=O)C6=O)CC4)cn3)nc2n(C2CCCC2)c1=O` (stereo not given), the ΔTm in assay [1] is -0.38 °C; in assay [2], -3.15 °C.
Consider `COc1cc(C(=O)NC2CCN(C)CC2)ccc1Nc1ncc(C(F)(F)F)c(NCc2ccc(C)cc2N(C)S(C)(=O)=O)n1`, for which the ΔTm in assay [1] was -2.71 °C; in assay [2], -3.38 °C.
In the case of `Cc1nc2ccc(Oc3ccc(F)cc3)cc2c(=O)n1C[C@H]1CCCN(C(C)C)C1`, the ΔTm in assay [1] was 0.67 °C; in assay [2], 0.18 °C.
As for `C/C(=C\C(=O)Nc1ccccc1C(=O)O)c1ccc2ccccc2c1`, the values for the ΔTm in assay [1] and in assay [2] were -0.82 °C and 0.61 °C, respectively.
Turning to `Nc1ncnc2c1c(I)cn2[C@@H]1O[C@H](CO)[C@@H](O)[C@H]1O`, the ΔTm in assay [1] is -1.9 °C; in assay [2], -4 °C.
In the case of `Cn1c(Nc2c(Cl)cccc2Cl)nc2ccc3nc[nH]c(=O)c3c21`, the results for the shift in melting temperature (ΔTm) in assay [1] and in assay [2] were -3.08 °C and -3.83 °C, respectively.
`Clc1ccc(-c2nc3sccn3c2/C=N/OCc2ccc(Cl)c(Cl)c2)cc1`: the ΔTm was -1.58 °C in assay [1] and -1.95 °C in assay [2].
On to `CN1CCN(c2ccc(/C=C(\C#N)c3ccccc3Br)cc2)CC1`, for which the ΔTm in assay [1] was -4.31 °C; in assay [2], -4.7 °C.
As for `Cc1c(N2CCNCC2)nc2ccc(Br)cc2c1C(=O)NC[C@H](CCC(=O)O)c1ccccc1Cl`, the ΔTm in assay [1] is -1.62 °C; in assay [2], -1.51 °C.
As for `Cc1cc2c(ncn2C2(C)CN(C(=O)c3ccn(CC4CCN([C@H]5C=CCCCC5)CC4)c3)C2)c(N)n1`, the ΔTm in assay [1] was -1.87 °C; in assay [2], -2.7 °C.
For `Cc1ncsc1-c1ccc(CNC(=O)[C@@H]2C[C@@H](O)CN2C(=O)[C@@H](NC(=O)C2(F)CC2)C(C)(C)C)c(OCCOc2ccc(CN3CCN(c4cc(-c5ccccc5O)nnc4N)CC3)cc2)c1`, in that order: 13.5 °C and 0 °C.
Consider `CC/C(=C(\c1ccccc1)c1ccc(OCCN(C)C)cc1)c1ccccc1`, for which the ΔTm in assay [1] was -4.1 °C; in assay [2] it was -5.01 °C.
For `CC#CC(=O)N1CCN(c2nc(-c3ccc(Oc4ccccc4)cc3)c(C(N)=O)s2)CC1`, the ΔTm in assay [1] was -3.96 °C; in assay [2], -3.1 °C.
On to `CN1Cc2nccc(-c3cn(C)nc3-c3ccc(F)cc3)c2C1=O`, for which the ΔTm in assay [1] is -1.27 °C; in assay [2], -1.67 °C.
For `COc1ccc(S(=O)(=O)N2CCOCC2)cc1Nc1ccc2c(n1)N(C1CCOCC1)[C@H](C)C(=O)N2C`, in that order: 5.07 °C and -1.05 °C.
Regarding `Cc1cc2c(-c3ccco3)cnc(N[C@@H]3CCN(C)C[C@H]3C(=O)NC3CCCCC3)c2[nH]c1=O`, the shift in melting temperature (ΔTm) in assay [1] was 13.3 °C; in assay [2] it was -4.37 °C.
For `Cc1c(CCC(=O)O)cccc1NC(=O)[C@@H](c1ccc(-c2cncc(Cl)c2)c(F)c1)C1CCCC1`, in that order: 0.73 °C and 0.32 °C.
For `CCCCC[C@@](C)(O)/C=C/[C@H]1C(=O)CC(O)C1C/C=C\CCCC(=O)O` (stereo not given in full), in that order: -1.7 °C and -0.59 °C.
For the compound `Cn1nccc1-c1ccc(Sc2cccc(C3(C(N)=O)CCOCC3)c2)cc1`, the ΔTm in assay [1] is -0.19 °C; in assay [2], 0.56 °C.
As for `Cn1cnc(Cn2ccc3ccc(CNCc4[nH]c5ccccc5c4[C@H]4NC(=O)c5ccc(O)cc54)cc32)c1`, the values for the ΔTm in assay [1] and in assay [2] were 0.36 °C and 0.2 °C, respectively.
Consider `Cc1nc2ccc(Cl)cc2c(-c2ccccc2)c1CC(=O)O`, for which the ΔTm in assay [1] was -0.84 °C; in assay [2], 0.64 °C.
Take `CCCN1C(=O)c2ccc(Cl)cc2Nc2ncccc21`: the ΔTm in assay [1] is 0.34 °C; in assay [2] it was 0.51 °C.
For `CNC(=O)COc1cc2cc(Nc3nc(N4CCC(C(=O)N(C)C)CC4)ncc3Cl)cc(OC)c2n(C)c1=O`, in that order: -1.01 °C and -0.08 °C.
Regarding `O=C(N[C@H](Cc1ccccc1)C(=O)O)c1cccc(OCc2cccnc2)c1`, the ΔTm in assay [1] is -1.53 °C; in assay [2], -0.73 °C.
As for `CNC(=O)c1ccc2c(c1)NC(=O)/C2=C(\Nc1ccc(CN2CCCCC2)cc1)c1ccccc1`, the ΔTm is -3.03 °C in assay [1] and -3 °C in assay [2].
For `CC1CCN(C(=O)[C@H](CCn2cccc2C#N)NS(=O)(=O)c2cccc3[nH]ccc23)CC1`, in that order: 0.4 °C and 0.4 °C.
For `CN1CC(=O)N(C)c2cnc(Nc3ccc(NC(=O)Nc4cccc(C(=O)O)c4)cc3)nc21`, in that order: 0.02 °C and -0.69 °C.
As to `NCC1CCC(CNc2nc(NCc3ccccc3OC(F)(F)F)ncc2[N+](=O)[O-])CC1` (stereo not given), the ΔTm in assay [1] was -3.36 °C; in assay [2], -1.36 °C.
In the case of `COc1cc(-c2cncc(-c3ccc(N4CCN(C(C)C)CC4)cc3)c2C)cc(F)c1C(N)=O`, the ΔTm is -2.5 °C in assay [1] and -3.06 °C in assay [2].
Consider `CN(C)C(=O)Cn1cc(-c2ccc(-c3nnc4ccccn34)cc2)cn1`, for which the values for the ΔTm in assay [1] and in assay [2] were -1.96 °C and 0.35 °C, respectively.

As a reminder, the ΔTm is the shift of the melting midpoint relative to a reference.
